Reference: PubChem BioAssay AID720700 (The Scripps Research Institute Molecular Screening Center, 2013)
About 3,100 (0.84%) of roughly 370,000 compounds were called active. Rule as the data show it: active = inhibition above about 9.5%; inactive = the rest. The entries come from a sample that favours actives as a whole.

molecular target: 1-phosphatidylinositol 4,5-bisphosphate phosphodiesterase gamma-1 (Homo sapiens) (UniProt P19174); experiment: PLC-gamma1 enzyme inhibitors, primary screen, biochemical, fluorescence, purified enzyme (AID 720700); conditions: purified PLC-gamma1, fluorogenic substrate, at 12.2 µM, active compounds read high
Sequence (P19174 whole entry, looked up): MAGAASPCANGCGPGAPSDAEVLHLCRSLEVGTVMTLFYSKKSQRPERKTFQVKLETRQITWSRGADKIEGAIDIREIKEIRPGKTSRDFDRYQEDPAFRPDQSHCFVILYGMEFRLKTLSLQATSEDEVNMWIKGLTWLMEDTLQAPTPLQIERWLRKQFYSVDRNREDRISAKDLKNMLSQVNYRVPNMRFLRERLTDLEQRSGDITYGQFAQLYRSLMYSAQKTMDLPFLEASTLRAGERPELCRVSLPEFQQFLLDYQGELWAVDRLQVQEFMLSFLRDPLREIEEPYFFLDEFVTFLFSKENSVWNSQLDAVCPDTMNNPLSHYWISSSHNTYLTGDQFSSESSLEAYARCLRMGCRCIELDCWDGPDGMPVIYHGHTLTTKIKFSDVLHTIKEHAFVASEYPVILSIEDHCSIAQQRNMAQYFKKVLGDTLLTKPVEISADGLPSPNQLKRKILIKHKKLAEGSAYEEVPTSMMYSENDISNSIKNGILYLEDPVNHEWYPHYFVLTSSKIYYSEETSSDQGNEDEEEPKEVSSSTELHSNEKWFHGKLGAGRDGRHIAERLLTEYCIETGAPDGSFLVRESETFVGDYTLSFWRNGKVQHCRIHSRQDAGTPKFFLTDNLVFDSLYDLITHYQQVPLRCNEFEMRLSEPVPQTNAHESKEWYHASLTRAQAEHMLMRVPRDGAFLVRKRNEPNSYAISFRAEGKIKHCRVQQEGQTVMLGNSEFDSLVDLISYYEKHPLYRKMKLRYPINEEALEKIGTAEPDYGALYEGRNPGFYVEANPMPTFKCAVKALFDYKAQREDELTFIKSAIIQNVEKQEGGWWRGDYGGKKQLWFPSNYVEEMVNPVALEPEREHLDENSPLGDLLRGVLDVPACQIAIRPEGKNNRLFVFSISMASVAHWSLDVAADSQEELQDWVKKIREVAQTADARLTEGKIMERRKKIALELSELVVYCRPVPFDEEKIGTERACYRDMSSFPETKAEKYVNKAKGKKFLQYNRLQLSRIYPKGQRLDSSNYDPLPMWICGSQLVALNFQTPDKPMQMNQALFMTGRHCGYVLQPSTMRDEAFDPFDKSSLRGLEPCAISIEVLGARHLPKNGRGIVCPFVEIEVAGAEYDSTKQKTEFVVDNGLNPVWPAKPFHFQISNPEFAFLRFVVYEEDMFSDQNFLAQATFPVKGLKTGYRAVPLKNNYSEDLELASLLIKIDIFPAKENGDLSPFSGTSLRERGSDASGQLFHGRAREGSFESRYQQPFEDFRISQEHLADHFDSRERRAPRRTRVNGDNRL

inhibition, active:
O=C1N[C@@H](c2ccccc2)COC(=O)[C@H](Cc2ccc(F)cc2)C/C=C\C[C@@H]1CC(=O)N(CCO)Cc1ccccc1 9.59%
COC(=O)C[C@@H]1CC[C@@H]2[C@H](COc3ccc(NC(=O)c4cccc(F)c4)cc3C(=O)N2C)O1 12.8%
CNC(=O)c1ccc(NC(=O)c2cccc(C(F)(F)F)c2)cc1 14.4%
O=C1CS(=O)CN1c1ccc(Oc2ccccc2)cc1 (stereo not drawn) 12%
CC(C)(C)c1ccc(C(=O)Nc2cc(Cl)c(Br)cc2C(=O)O)cc1 11%
CCC(C)(C)c1ccc(Oc2ccc(NC(=O)COC(=O)C3=COCCO3)cc2)cc1 10.1%
CCc1c(C)n([O-])c2c([n+]1=O)CCCCC2 11%
COC(=O)CN1C(=O)C(O)=C(C(C)=O)C1c1ccc([N+](=O)[O-])cc1 (stereo not drawn) 10.5%
O=C(NCc1cccnc1)c1cc(C2CCCCN2C(=O)CCc2ccccc2)on1 (stereo not drawn) 12.8%
O=C(CCNS(=O)(=O)c1ccc(Br)cc1)NCC1CCCO1 (stereo not drawn) 12.3%
O=S1(=O)c2ccc(Br)cc2OC[C@H](Cc2ccccc2)N1Cc1cn(Cc2ccccc2)nn1 10.2%
CCOC(=O)N1CCC(c2cc(=O)n(-c3ccccc3)[nH]2)CC1 9.95%
COc1ccc(-c2ccc(CN3C(CC(C)C)C(=O)N(Cc4cn(CC5CCCCC5)nn4)CCS3(=O)=O)cc2)cc1 (stereo not drawn) 13.6%
CCOc1ccc(CCNC(=O)COC(=O)CCS(=O)(=O)c2ccc(C)cc2)cc1OCC 9.85%
Cc1nc(-c2ccc(F)cc2)c(CC(=O)N2CCN(S(=O)(=O)c3ccc(F)cc3)CC2)s1 12.6%
N#Cc1c(NC(=O)C2CCCO2)sc2c1CCCCC2 (stereo not drawn) 12.2%
CN(C)/C=C(/C(=O)c1ccc(Cl)cc1)S(=O)(=O)c1ccccc1 11.6%
O=C(NCc1ccc(F)cc1F)[C@@H]1CCCN1C(=O)[C@@H]1CCCN1C(=O)c1cccc(Cl)c1 11%

inhibition, inactive:
C#CCNC(=O)C[C@H]1C[C@@]2(C(=O)OC)C(=C[C@H](C(C)C)O[C@@H]2C2CC2)N(Cc2ccco2)C1=O 0.18%
C(=C\c1ccccc1)/CSc1nnc(-c2cccnc2)n1Cc1ccco1 -1.89%
O=C(NCc1ccccc1Cl)c1ccc2c(=O)n(CC3CCCO3)c(=S)[nH]c2c1 (stereo not drawn) 2.56%
O=C(NCc1cccs1)C1CCN(S(=O)(=O)c2ccccc2[N+](=O)[O-])CC1 3.22%
Cc1ccc(-c2nc(C3CCCN(S(=O)(=O)c4ccc(Br)s4)C3)no2)cc1 (stereo not drawn) 0.61%
O=C(/C=C/c1c(Cl)cccc1Cl)NCc1ccccc1 3.49%
Cc1cccc(NC(=O)C[C@H]2CC[C@H]3[C@@H](COc4ccc(NC(=O)Nc5ccccc5)cc4C(=O)N3C)O2)c1 3.76%
COCCNC(=O)c1ccc(Cn2c(SCC(=O)NCC3CCCO3)nc3ccc(Br)cc3c2=O)cc1 (stereo not drawn) 0.38%
CN(CCc1ccccc1)C(=O)Cn1nc(-c2ccccc2)ccc1=O 1.49%
COc1ccc(N2CCN(CCNS(=O)(=O)c3ccc(Cl)s3)CC2)cc1 -2.58%
O=C1[C@H]2[C@@H](c3ccc(Cl)cc3)N3C(=O)N(c4cccc(F)c4)C(=O)[C@@]3(Cc3ccccc3)[C@H]2C(=O)N1C1CCCCC1 -2.34%
Cc1cccc(NC(=O)c2ccc(COc3ccccc3[N+](=O)[O-])o2)n1 -0.91%
O=C1CC[C@@]23CCCN2C(=O)CCC[C@H]3[C@H]1Cc1ccccc1 0.07%
O=C1CC(c2ccc3c(c2)OCO3)N=C2N(CC3CC3)C/C(=C/c3ccccc3)N12 (stereo not drawn) -5.26%
Cc1nc(-c2ccc(F)cc2)c(CC(=O)Nc2cc(S(=O)(=O)N3CCCCC3)ccc2C)s1 0.89%
Cn1c(=O)n(C)c2cc(NS(=O)(=O)c3ccc(F)cc3)ccc21 0.25%
FC(F)(F)c1cccc(Cn2ccc3ccc(-c4ccc5ccn(Cc6ccccc6)c5c4)cc32)c1 -66.4%
CC(C)(C)NC(=O)C(c1cccnc1)N(C(=O)c1cnco1)c1ccc(C(C)(C)C)cc1 (stereo not drawn) 0.93%
CCOC(=O)[C@]12CCCC=C1N(Cc1ccc(OC)cc1)C(=O)[C@@H]2CC(=O)N1CCOCC1 0.69%
COC(=O)[C@H](C(C)C)N1CCc2nnn(Cc3ccc(C)cc3)c2-c2ccccc2S1(=O)=O 0.55%
Cc1ccc(S(=O)(=O)NC(=O)COc2ccccc2C)cc1 -1.05%
CCOC(=O)N1CCC(C(N)=O)CC1 -1.53%
CCC(=O)c1c(CC)c2n3c1=CC[C@H]3CC(Br)C=2 (stereo partly drawn) -6.13%
O=C(NCC12CC3CC(C1)CC(CNC(=O)N1CCCC1)(C3)C2)N1CCCC1 -0.47%
COC(=O)c1cccc(Cn2ccc3ccc(-c4ccc5ccn(C(=O)C6CCCCC6)c5c4)cc32)c1 -51.3%
COc1ccc(NC(=O)CN2C(=O)C(c3ccccc3)=NC23CCCCCC3)cc1OC 1.88%
COC(=O)[C@]12C[C@H](CC(=O)N3CCOCC3)C(=O)N(Cc3ccc(Cl)cc3Cl)C1=C[C@H](C(C)C)O[C@@H]2C1CC1 -1.21%
Cc1ccc(-n2c(SCC(=O)Nc3ccc(S(=O)(=O)Nc4nccs4)cc3)nnc2-c2cccnc2)cc1 6.23%
Cc1ccc(-c2csc(N(Cc3ccco3)C(=O)c3cccs3)n2)cc1 0.51%
C/C(=N\NC(=O)c1cccc(N2CCCC2=O)c1)c1ccc(N)cc1 1.08%
Cc1ccc(-n2c(SCC(=O)Nc3cccc4ccccc34)nnc2-c2ccco2)cc1 0.45%
CC(C)CCn1cnc2c1c(=O)n(CC(=O)NC(N)=O)c(=O)n2Cc1ccccc1 2.87%
O=C(Nc1cc(F)cc(F)c1)OC1CCC12CCC(c1ccccc1)CC2 (stereo not drawn) 0%
O=S1(=O)c2ccc(Br)cc2OC[C@@H](Cc2ccccc2)N1Cc1cn(Cc2ccco2)nn1 6.61%
O=C1C(=O)N(Cc2ccc(-c3ccsc3)cc2)c2ccc(OC(F)(F)F)cc21 -5.5%
Nn1c(SCC(=O)Nc2cccc3ccccc23)nnc1-c1cc(-c2ccc(F)cc2)n[nH]1 -1.09%
C#CCN([C@H](C(=O)OC)C(C)CC)S(=O)(=O)c1ccccc1Br (stereo partly drawn) -0.23%
COc1ccc(C2(c3ccc(OC)cc3)NC(=O)N(CC(=O)Nc3cc(C)on3)C2=O)cc1 0.49%
COc1ccc2[nH]c3c(c2c1)CCN1C(=O)C(CC(=O)NCCc2ccccn2)C[C@H](C(=O)N2CCOCC2)[C@@]31C (stereo partly drawn) 0.01%
c1coc(CCNc2ncnc3ccc(-c4ccc5c(c4)OCO5)cc23)c1 -114%
O=C(Nc1cccc(Cl)c1)OC1CC2CC1[C@H]1CCCCN1[C@H]2Cc1ccccc1 (stereo partly drawn) -19.3%
COc1ccc(-n2c(COc3ccccc3)nnc2SCC(=O)Nc2ccc3c(c2)OCO3)cc1 -1.32%
C[C@H]1CN(c2ccc(Br)cc2)C(=O)[C@@H]1CC(=O)Nc1ccc(Br)cc1 -2.46%
Cc1cc(C)n(S(=O)(=O)c2cccc([N+](=O)[O-])c2)n1 0.37%
COC(=O)c1cc(S(=O)(=O)N2CCN(C(=O)C3CCCO3)CC2)cn1C (stereo not drawn) 0.5%
Cc1cc(O)c(NC(=O)c2ccc(C)c([N+](=O)[O-])c2)cc1C 4.76%
Cc1ccc(S(=O)(=O)N2CCN(C(=O)Cc3sc(C)nc3-c3ccc(F)cc3)CC2)c(C)c1 -4.71%
CC(c1c[nH]c2ccccc12)c1c(-c2ccccc2)n(C)c2ccccc12 (stereo not drawn) -4.35%
O=S1(=O)c2c(cccc2N2CC[C@H](O)C2)O[C@@H]2CCN1C2 -2.5%
CCN(C(=O)[C@@H](C1CC1)[C@@H](O)c1ccc2ccccc2c1)c1ccccc1 1.27%
O=C(OCC(=O)N1CCN(c2ccccc2)CC1)c1ccc([N+](=O)[O-])s1 -1.31%
CC1(C)Cc2cccc(OCC(=O)Nc3nccs3)c2O1 0.31%
COc1ccc(CN2C(=O)N3Cc4cc(OC)ccc4C3CS2(=O)=O)cc1 (stereo not drawn) 0.38%
CC1(C)CC(=O)C=C(NCCCN2CCCC2=O)C1 1.47%
Clc1ccc(-n2c(COc3ccccc3)nnc2SCc2nc3ccccc3[nH]2)cc1 -0.91%
COc1ccc(S[C@]2(C(=O)N(C)C)CC(=O)N(c3ccc(OC)cc3)[C@@H]2c2ccc(OC)cc2)cc1 3.67%
CCc1c(C)nc(N2CCN(Cc3ccccc3)CC2)[nH]c1=O -1.09%
COc1ccc(/C=C2\CC3(OC(C)=O)CCCN2C3)cc1 (stereo not drawn) 0.44%
CN(C(=O)CSc1nnc(N)s1)c1c(N)n(Cc2ccccc2)c(=O)[nH]c1=O -0.92%
Cc1ccc(C2CC(c3cccc(NS(C)(=O)=O)c3)=NN2S(C)(=O)=O)cc1 (stereo not drawn) 2.31%
CC(CCN1CCC(C(O)(c2ccccc2)c2ccccc2)CC1)Oc1ccc(Cl)cc1 (stereo not drawn) 3.75%
COc1cccc(CSc2nnc(-c3cccnc3)n2Cc2ccccc2)c1 -0.88%
NC(=O)C1CCN(C(=O)c2ccc3c(=O)n(Cc4cccc(Br)c4)c(=S)[nH]c3c2)CC1 4.14%
CC[C@@H](CCC(=O)N(c1ccccc1)c1ccccc1)C1CC1 -1.13%
COc1ccccc1CCNC(=O)C1CCN(c2nc(C)cc(C)n2)CC1 -0.02%
CN(C)S(=O)(=O)c1cccc(NC(=O)COc2ccc3ccccc3c2)c1 2.81%
CCOC(=O)[C@]12CCCCC/C=C\1N(Cc1ccc(OC)cc1)C(=O)[C@H]2CC(=O)N1CCOCC1 -0.42%
C[C@H]1[C@H](NC(=O)c2cccc(N(C)C)c2)CC[C@@]23CCCN2C(=O)CCC[C@@H]13 -87.5%
CN(C(=O)c1cccc(NC(=O)Cc2cccc([N+](=O)[O-])c2)c1)C1CCCCC1 8.53%
CCCCNC(=O)C[C@H]1C(=O)N(Cc2ccc(OC)cc2)C2=CCCC[C@@]21C(=O)OCC 4.39%
